Assay results: PubChem BioAssay AID504467 (National Center for Advancing Translational Sciences (NCATS), 2011)
The campaign covered roughly 330,000 compounds. About 7,700 (2.3%) were called active. Roughly 26% stayed inconclusive and do not appear here. Calls come from the whole dose curve; as a rule, active = well fitted inhibition curve with a large enough effect; inconclusive = small, poorly fitted or top-dose-only effect, or effect the other way; inactive = flat fitted curve, though single readings scatter. The list comes from a sample in which actives are over-represented; it also holds similar structures and randomly drawn compounds. Entries that show only a call come without a potency.

Test: qHTS screen for small molecules that inhibit ELG1-dependent DNA repair in human embryonic kidney (HEK293T) cells expressing luciferase-tagged ELG1; note: nearly all actives have a fitted effect of over 55% in size
Details: HEK293T ELG1-luciferase reporter, luminescence, 16 h, DNA damage induced by 5-fluorouridine; series mostly up to 46.1 µM
Text: NIH Molecular Libraries Probe Production Network [MLPCN] NIH Chemical Genomics Center [NCGC] MLPCN Grant: 1 R03 MH092164-01 Assay Provider: Kyungjae Myung, NHGRI, NIH Keywords: MLPCN, qHTS, NCGC, genotoxicity, cancer Assay Overview: Cancer cells divide rapidly compared to normal cells in the body. During cell division, cancer cells need to duplicate their genome by DNA replication. The failure of genome duplication leads to cancer cells' death. Therefore, inhibitors of DNA replication could specifically kill cancer cells. Based on this concept, many chemotherapeutic agents were developed and have been used to treat cancer patients. However, there are a limited number of agents available in the clinical setting, and some of those that do exist have low efficacy and severe side effects. Therefore, if we can find the compounds that effectively block DNA replication either by directly damaging DNA or by inhibiting other cellular mechanisms, the options for cancer treatment will be broadened. With this in mind, we developed a quantitative high-throughput ELG1-luciferase reporter gene assay. Small molecules that specifically block ELG1 function in response to DNA damage can be identified by monitoring the suppression of luciferase activity. Since ELG1 defines a pathway for repairing DNA damage, agents blocking ELG1 function can be used to sensitize cancer cells to chemotherapeutic agents whose mechanism of action involves the induction of DNA damage.
Assay Protocol Summary: For genotoxicity screening, 2,000 cells in 4 uL/well were dispensed into white, solid-bottom 1536-well plates using a solenoid-based dispenser. Following transfer of 1 uL 5-Fluorouridine and 23 nL compound or DMSO vehicle by a pin tool, the plates were incubated 16 hr at 37 °C and 5% CO2. 5 ul ONE-Glo (Promega) was then added to each plate and following a 30 min incubation at room temperature, luciferase activity was quantified on a ViewLux CCD-based plate reader.
Potency is the fitted concentration of half-maximal effect.

| Compound | Potency |
| --- | --- |
| COC(=O)c1ccc(CN2C(=O)NC(c3ccccc3)(c3ccccc3)C2=O)o1 | inactive |
| COc1ccc2oc(=O)cc(-c3cc4ccccc4o3)c2c1 | inactive |
| CCCCNc1nc2c(c(=O)[nH]c(=O)n2C)n1CCOc1ccccc1 | inactive |
| CN1CCN(c2nc(Nc3ccc(O)cc3)nc3ccccc23)CC1 | inactive |
| O=C(Nc1ccc(N2CCN(C(=O)C3CC3)CC2)cc1)c1cccs1 | inactive |
| CC(C)(C)CC(C)(C)NCC(O)COCCOc1ccc(Br)cc1 (stereo unspecified) | 23.1 µM (active) |
| COC(=O)C1=C(C)NC2=C(C(=O)c3ccccc32)C1c1ccc(-c2ccc(C(=O)O)cc2)o1 (stereo unspecified) | 20.6 µM (active) |
| Cc1[nH]c2ccccc2c1CCN(Cc1cccs1)C(=S)NC(C)(C)C | inactive |
| COc1ccc2cc(S(=O)(=O)Nc3ccccn3)ccc2c1 | inactive |
| Cc1cccc2cc(CN(Cc3cccs3)C(c3nnnn3C3CCCC3)C(C)C)c(=O)[nH]c12 (stereo unspecified) | 11.6 µM (active) |
| CCOc1ccccc1NC(=O)CCc1nnc2ccc(NCc3ccco3)nn12 | inactive |
| O=C(CCl)NNc1nc(-c2ccccc2)c2cc(Cl)ccc2n1 | inactive |
| CCOc1ccccc1-c1cc(C(=O)N/N=C(\C)c2cccnc2)c2ccccc2n1 | inactive |
| Cn1c(-c2sccc2OCc2cccc(C(F)(F)F)c2)n[nH]c1=S | 23.1 µM (active) |
| COc1ccc(C)cc1NC(=O)CSc1cccc[n+]1[O-] | inactive |
| C=CCn1c(SCn2nnc3ccccc3c2=O)nnc1-c1ccc(Cl)cc1 | inactive |
| C#CCOc1ccccc1/C=C1/C(=O)ON=C1C | inactive |
| COc1cccc(C(=O)NCCS(=O)(=O)NCC2CCCO2)c1 (stereo unspecified) | inactive |
| Cn1c(=O)c2c(nc(NCCc3ccccc3)n2Cc2ccccc2)n(C)c1=O | 23.1 µM (active) |
| NS(=O)(=O)c1ccc(NC(=O)COC(=O)c2ccc(Cl)nc2)cc1 | inactive |
| O=C(OCC(=O)N1CCN(c2ccccc2)CC1)c1ccc([N+](=O)[O-])s1 | inactive |
| O=C(NNC(=O)c1cccc(S(=O)(=O)Nc2ccc(Cl)cc2)c1)c1ccc(=O)[nH]c1 | inactive |
| N#Cc1c(-c2ccccc2)nc(SCc2ccc([N+](=O)[O-])cc2)[nH]c1=O | inactive |
| COc1cc(NC(=O)c2[nH]cnc2C(N)=O)cc(C(=O)Nc2cccc(C(F)(F)F)c2)c1 | 5.8 µM (active) |

| Compound | Potency |
| --- | --- |
| CCOc1ccc(CN2CCN(Cc3c[nH]c4ccccc34)CC2)cc1 | 13 µM (active) |
| O=C(NCCc1ccco1)C(=O)NCCC1CCCCN1S(=O)(=O)c1ccccc1 (stereo unspecified) | inactive |
| NC(N)=Nc1nc(-c2ccccc2)c2cc(Cl)ccc2n1 | inactive |
| COc1ccc(/C=C/C(=O)OCC(=O)NC2CCCCCC2)cc1OC | inactive |
| COc1cc(OC)cc(C(=O)N[C@H](C(=O)NNC(=O)c2ccc(Br)cc2)C(C)C)c1 | inactive |
| O=C(O)C1CCCN(S(=O)(=O)c2cccc3cccnc23)C1 (stereo unspecified) | inactive |
| Cc1ccc(C(=O)NC23CC4CC(CC(C4)C2)C3)c(Cl)c1 | inactive |
| Cc1cccc(OCC(=O)Nc2ccc(NC(=O)c3ccco3)c(C)c2)c1 | inactive |
| COc1ccc(NC(=O)CSc2nnc(-c3cccs3)n2Cc2ccco2)cc1OC | 20.6 µM (active) |
| COc1ccc(S(=O)(=O)N2CCOCC2)cc1NC(=O)CSc1nnc(NC2CC2)s1 | inactive |
| COc1ccc(OCCCON2C(=O)c3ccccc3C2=O)cc1 | inactive |
| CC(C)C(NC(=O)c1c(F)cccc1F)C(=O)NNC(=O)c1ccccc1 (stereo unspecified) | inactive |
| Cc1cc(C)cc(OCC(=O)Nc2ccc(N3CCOCC3)cc2N2CCOCC2)c1 | 16.4 µM (active) |
| Cc1ccc(OCC(O)CN2CCN(CC(O)COc3ccc(C)cc3Cl)CC2)c(Cl)c1 (stereo unspecified) | inactive |
| COC(=O)c1cccc(C(=O)N2CCC(CCC(=O)NCc3ccc(F)cc3)CC2)c1 | inactive |
| COc1ccccc1NS(=O)(=O)c1ccc(C)c(C(=O)NNC(=O)c2csc(N3CCOCC3)n2)c1 | inactive |
| Cc1noc(C)c1CSCC(=O)N(CCC(C)C)c1c(N)n(Cc2ccccc2)c(=O)[nH]c1=O | inactive |
| O=C(CNC(=O)C1COc2ccccc2O1)N/N=C/c1cc(Br)c(O)c(Br)c1 (stereo unspecified) | inactive |
| Cn1cccc1/C=N/NC(=O)CNc1cccc2ccccc12 | 13 µM (active) |
| Cc1[nH]c(=O)c(C(=O)/C=C/c2ccccc2)c2c1CCCC2 | 8.2 µM (active) |
| Cc1ccc(NC(=O)Cn2cnc3c(OCc4ccccc4)ncnc32)cc1C | inactive |
| CC(=O)Nc1ccc(-c2csc(NC(=O)Nc3ccccc3)n2)cc1 | 7.3 µM (active) |
| O=C(Nc1nnc(COc2ccccc2)s1)Nc1ccccc1F | inactive |
| CN(CC(=O)Nc1ccc(Cl)cc1)CC(=O)Nc1cccc2ccccc12 | inactive |

| Compound | Potency |
| --- | --- |
| CC1=C(C(N)=O)C(c2ccc(Br)cc2)n2ncnc2N1 (stereo unspecified) | inactive |
| CC1(C(=O)N/N=C/c2cc3c(cc2Br)OCO3)CC1(Br)Br (stereo unspecified) | inactive |
| COc1ccccc1-c1nnc2n1N=C(c1ccc(OC(F)F)c(OCC3CC3)c1)CS2 | inactive |
| COc1cccc(N(CC(=O)NC2CCCC2)C(=O)Cn2nnc(-c3ccc(C)o3)n2)c1 | inactive |
| COc1ccc(C(=O)N2CCc3cc(OC)c(OC)cc3C2c2cccc([N+](=O)[O-])c2)cc1 (stereo unspecified) | inactive |
| CCOc1ccc(-n2c(O)c(/C=N/Nc3nnc(C)c(=O)[nH]3)c3ccccc3c2=O)cc1 | inactive |
| Cc1ccc(NS(=O)(=O)c2ccc(F)cc2)nc1 | inactive |
| O=C(c1cccs1)N(Cc1cc2ccccc2[nH]c1=O)CC1CCCO1 (stereo unspecified) | inactive |
| Cn1nc(-c2ccc(Cl)cc2)c2cc(C(=O)NCc3ccco3)sc21 | 25.9 µM (active) |
| Cc1ccc(NC(=O)c2ccc(Cl)nc2)cc1S(=O)(=O)N1CCOCC1 | 23.1 µM (active) |
| CN(C)CCn1c2c(c(SCC(=O)NCc3ccccc3)nc1=O)CCC2 | inactive |
| O=C(CN1CCN(c2ccccn2)CC1)N1CCc2ccccc21 | inactive |
| CCN(CC(=O)Nc1ccc(S(=O)(=O)N2CCCC2)cc1)CC(=O)Nc1cccc(OC)c1 | inactive |
| CCn1c2ccc(F)cc2c2nnc(SCCN3CCOCC3)nc21 | inactive |
| COc1ccc2[nH]c3c(c2c1)CCN1C(=O)C(CC(=O)NCCc2ccccn2)C[C@H](C(=O)N2CCOCC2)[C@@]31C (stereo partly specified) | inactive |
| COc1ccccc1Oc1nc(-c2cccnc2)nc2ccccc12 | inactive |
| O=C(NC(Cc1c[nH]c2ccccc12)C(=O)N/N=C/c1ccc(Br)cc1)c1cccs1 (stereo unspecified) | 23.1 µM (active) |
| Cc1sc2ncn(CC(=O)NCCCC(=O)N(C)Cc3ccccc3)c(=O)c2c1C | inactive |
| Oc1ccc2ccccc2c1N=Nc1nccs1 | 3.66 µM (active) |
| CCC(C)(C)n1nnnc1C(c1ccccc1OC)N1CCSCC1 (stereo unspecified) | inactive |
| O=C(CN1CCc2ccccc2C1)Nc1cccc(S(=O)(=O)N2CCOCC2)c1 | inactive |
| Cc1noc(C)c1S(=O)(=O)N(C)C[C@H]1Oc2ccc(NC(=O)C3CCCCC3)cc2C(=O)N([C@H](C)CO)C[C@@H]1C | inactive |
| O=S(=O)(NC1CCCCC1N1CCN(c2ccccc2F)CC1)c1ccccc1 (stereo unspecified) | inactive |
| CCN(CC)S(=O)(=O)c1ccc2[nH]cc(C(=O)NCCc3ccccc3)c(=O)c2c1 | 5.8 µM (active) |

| Compound | Potency |
| --- | --- |
| Cc1cc(C)n2nc(C(=O)N3CCN(Cc4ccc5c(c4)OCO5)CC3)nc2n1 | inactive |
| O=C1c2cccnc2C(Nc2ccc(S(=O)(=O)N3CCCCCC3)cc2)N1Cc1ccccc1 (stereo unspecified) | 8.2 µM (active) |
| CCOc1ccc(-n2c(SCC(=O)Nc3cc(C(=O)O)ccc3Cl)nc3ccccc3c2=O)cc1 | inactive |
| CCN(C(=O)CSc1nnnn1-c1ccc(OC)cc1)C1CCS(=O)(=O)C1 (stereo unspecified) | inactive |
| O=C(c1cn(-c2ccccc2)nc1-c1cccnc1)N1CCCCC1 | inactive |
| COc1ccc(/C(C)=N/NC(=O)CCC(=O)Nc2ccc(Cl)cc2Cl)c(OC)c1 | inactive |
| Cc1cccn2c(=O)c(/C=C(\C#N)C(N)=O)c(N3CCCCCC3)nc12 | inactive |
| CC(=O)NCc1ccc(-c2csc(NC(=O)CCCc3nc4ccccc4c(=O)[nH]3)n2)cc1 | inactive |
| CN1c2ccc(C=O)c3c(C=O)ccc(c23)N(C)C1(C)C | 6.51 µM (active) |
| O=C(Nc1ccccc1Cl)Nn1cnnc1 | inactive |
| CCCN(CC(=O)Nc1ccccc1C)C(=O)c1ccc2[nH]c3c(c2c1)CC(C)CC3 (stereo unspecified) | 9.2 µM (active) |
| O=C(Nc1ccc(C(F)(F)F)cc1)c1cccc(-n2cnnn2)c1 | inactive |
| CCNC(=O)NC(=O)C(C)OC(=O)C1CCN(S(=O)(=O)c2ccccc2F)CC1 (stereo unspecified) | inactive |
| Cc1ccc(C(CC(=O)O)NC(=O)c2ccc(S(=O)(=O)N3CCCC3)cc2)cc1 (stereo unspecified) | inactive |
| COc1ccc(NC(=O)NCCN2CCN(c3ccc(C)cc3)CC2)c(Cl)c1 | inactive |
| CCCN(CC(=O)Nc1ccccc1C)C(=O)c1cc(=O)[nH]c2ccccc12 | inactive |
| Cc1nn(CC(=O)Nc2nc3ccccc3s2)c(C)c1[N+](=O)[O-] | inactive |
| O=C(C1CCCN(S(=O)(=O)c2ccccc2)C1)N1CCN(c2ccc(F)cc2)CC1 (stereo unspecified) | 11.6 µM (active) |
| NCCN1CCN2C(=O)CN(C(=O)c3ccccc3)CC12 (stereo unspecified) | inactive |
| N#CC(Cc1cc2ccccc2n1S(=O)(=O)c1ccccc1)OCc1ccccc1 (stereo unspecified) | inactive |
| COc1ccc(S(=O)(=O)N2CCCCC2)cc1Br | inactive |
| Cc1ccc(C2C3=C(Nc4[nH]n(-c5ccccc5)c(=O)c42)c2ccccc2C3=O)cc1 (stereo unspecified) | inactive |
| CC(C)CN(C(=O)COC(=O)c1ccc2ccccc2c1)c1c(N)n(Cc2ccccc2)c(=O)[nH]c1=O | inactive |
| CCOc1ccc(CCNC(=O)COC(=O)c2c(OC)cccc2OC)cc1OCC | inactive |
